PubChem BioAssay (NCATS)
A number with no mark means an inactive call. Inconclusive results are not listed. The source made the active and inactive calls. Unless noted, calls come from the whole dose curve; as a rule, active = well fitted curve in the direction sought with a large enough effect; inconclusive = small, poorly fitted or top-dose-only effect, or another doubt; inactive = no such curve, though single readings can be large; an effect the other way counts as inactive or inconclusive.

Target: Tyrosine-protein kinase Yes (Homo sapiens) (UniProt P07947)
Assay: qHTS for small molecule inhibitors of Yes1 kinase: Primary Screen (AID 686947); note: nearly all actives have a fitted effect of over 60% in size; note: potency is the fitted concentration of half-maximal effect;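 for activity change, negative = inhibition: plate controls were DMSO with enzyme for no effect and no-enzyme DMSO wells for full effect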
Conditions: Yes1 kinase biochemical qHTS inhibition; series mostly up to 76.9 µM; activity change, negative = inhibition: at the top concentration
Outline: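 In this qHTS format, inhibition is expressed relative to DMSO controls with enzyme (maximum) and without enzyme (minimum). The 60 min room-temperature reaction uses 0.1 mM ATP, with ADP detected by luminescence.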

Tyrosine-protein kinase Yes (Homo sapiens), sequence (P07947 whole entry, looked up): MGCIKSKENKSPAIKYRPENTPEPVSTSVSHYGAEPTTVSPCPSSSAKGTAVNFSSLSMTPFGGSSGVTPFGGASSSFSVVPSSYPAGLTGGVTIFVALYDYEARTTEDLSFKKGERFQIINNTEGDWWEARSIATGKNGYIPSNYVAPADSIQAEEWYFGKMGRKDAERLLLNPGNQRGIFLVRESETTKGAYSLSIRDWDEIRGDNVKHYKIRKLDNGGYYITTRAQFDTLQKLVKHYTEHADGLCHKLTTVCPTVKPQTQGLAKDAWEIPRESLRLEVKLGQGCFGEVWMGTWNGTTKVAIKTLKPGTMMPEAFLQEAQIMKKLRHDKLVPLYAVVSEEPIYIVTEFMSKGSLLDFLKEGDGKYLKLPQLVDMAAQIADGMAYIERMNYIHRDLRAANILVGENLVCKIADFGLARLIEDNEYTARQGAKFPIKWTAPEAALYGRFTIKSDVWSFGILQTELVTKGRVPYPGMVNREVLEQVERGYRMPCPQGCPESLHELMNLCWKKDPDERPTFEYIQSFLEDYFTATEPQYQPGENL

With `COc1cc(C)c(Sc2cnc(NC(=O)c3ccc(CNC(C)C(C)(C)C)cc3)s2)cc1C(=O)N1CCN(C(C)=O)CC1` (centres undefined) the Potency was 54.7 nM (active).
For `N#Cc1ccc(COC[C@H]2O[C@@H](n3c(NCc4ccc(Cl)c(Cl)c4)nc4c(N)ncnc43)[C@@H](O)[C@@H]2O)cc1`, the Potency was 487 nM (active).

In order of rising “activity change, negative = inhibition” value:
1. N#Cc1c(NC(=O)c2cccc3ccccc23)sc2c1CCCC2  -15.6%
2. C=CCNC1=C2C[C@@H](C)C[C@H](OC)[C@@H](O)[C@@H](C)C=C(C)[C@H](OC(N)=O)[C@@H](OC)C=CC=C(C)C(=O)NC(=CC1=O)C2=O  -7.8%
3. COc1cc2c(cc1OC)[C@@H]1C(=O)c3ccc4c(c3O[C@@H]1CO2)C=CC(C)(C)O4  0.151%

Tested on: not listed separately
Assay: qHTS for small molecule inhibitors of Yes1 kinase: Counter Assay (AID 686950);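 note: no kinase present so only ADP-Glo detection of a fixed ADP amount is tested; luminescence from ADP-Glo reporting ADP in a fixed ATP and ADP mixture; 0% = DMSO wells with ATP plus ADP and -100% = ATP-only wells without ADP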
Conditions: series mostly up to 76.9 µM; activity change, negative = inhibition: at the top concentration
Outline: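 ADP-Glo luminescence read after a 60 min room-temperature incubation of compound with an ATP/ADP mix (0.08 mM/0.02 mM) and no kinase, following a 20 min compound preincubation. Signal scaled between ATP+ADP (max) and 0.1 mM ATP-only (min) wells; Tris pH 7.5, Mg2+, DTT.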

In the case of `COc1cc(C)c(Sc2cnc(NC(=O)c3ccc(CNC(C)C(C)(C)C)cc3)s2)cc1C(=O)N1CCN(C(C)=O)CC1` (centres undefined), the outcome was “inactive”.

In order of rising “activity change, negative = inhibition” value:
1. COc1cc2c(cc1OC)[C@@H]1C(=O)c3ccc4c(c3O[C@@H]1CO2)C=CC(C)(C)O4  -12.9%
2. Cn1c(Nc2ccc(C(F)(F)F)cc2)nc2cc(Oc3ccnc(-c4ncc(C(F)(F)F)[nH]4)c3)ccc21  -5.95%
3. C=CCNC1=C2C[C@@H](C)C[C@H](OC)[C@@H](O)[C@@H](C)C=C(C)[C@H](OC(N)=O)[C@@H](OC)C=CC=C(C)C(=O)NC(=CC1=O)C2=O  -5.9%
4. N#Cc1c(NC(=O)c2cccc3ccccc23)sc2c1CCCC2  1.13%
5. N#Cc1cc(NC(=O)Nc2nnc(-c3ccncc3)s2)ccc1-c1cn[nH]c1  3.63%
6. N#Cc1ccc(COC[C@H]2O[C@@H](n3c(NCc4ccc(Cl)c(Cl)c4)nc4c(N)ncnc43)[C@@H](O)[C@@H]2O)cc1  3.94%

Tested on: not listed separately
Assay: qHTS for compounds that reverse cellular toxicity of Amyloid beta (A-beta) peptide in yeast: LOPAC Validation Assay (AID 720559);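 note: plate controls were DMSO for no effect and equimolar ferric chloride plus clioquinol rescue for full effect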
Conditions: yeast expressing A-beta; series mostly up to 46.1 µM; growth rescue, positive = activation: at the top concentration
Outline: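 OD600 growth readout after 48 hr at 30 C; A-beta-toxic yeast plus pinned compounds in medium. Normalization: DMSO = negative, equimolar FeCl3 + clioquinol = positive.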

In order of rising “growth rescue, positive = activation” value:
1. COc1ccc2cc([S+]([O-])Cc3ncc(C)c(OC)c3C)nc2c1  -61.4%
2. O=c1[nH]c(=O)n([C@H]2C[C@@H](O)[C@@H](CO)O2)cc1C=CBr  -5.48%
3. CN[C@H](CC(C)C)C(=O)N[C@H]1C(=O)N[C@@H](CC(N)=O)C(=O)N[C@@H]2C(=O)N[C@H]3C(=O)N[C@H](C(=O)N[C@H](C(=O)O)c4cc(O)cc(O)c4-c4cc3ccc4O)[C@H](O)c3ccc(c(Cl)c3)Oc3cc2cc(c3O[C@@H]2O[C@H](CO)[C@@H](O)[C@H](O)[C@@H]2O[C@H]2C[C@](C)(N)[C@H](O)[C@H](C)O2)Oc2ccc(cc2Cl)[C@H]1O  -2.46%

Tested on: not listed separately
Assay: qHTS for Activators of Parkin Expression: LOPAC Validation Assay (NLuc Reporter) (AID 720572)
Conditions: Parkin promoter NanoLuc reporter cells, luminescence, percent of positive control, DMSO as zero; series mostly up to 46.1 µM; activation: at the top concentration
Outline: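 Compound effects on Parkin promoter activity were measured as NanoLuc luminescence after 24 h at 37 C. The neuronal reporter line also carried FLuc, which was read first. LOPAC compounds were tested at 7 concentrations, with normalization to DMSO (0%) and positive control (100%).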

In order of falling “activation” value:
1. COc1ccc2cc([S+]([O-])Cc3ncc(C)c(OC)c3C)nc2c1  3.59%
2. O=c1[nH]c(=O)n([C@H]2C[C@@H](O)[C@@H](CO)O2)cc1C=CBr  -0.776%
3. CN[C@H](CC(C)C)C(=O)N[C@H]1C(=O)N[C@@H](CC(N)=O)C(=O)N[C@@H]2C(=O)N[C@H]3C(=O)N[C@H](C(=O)N[C@H](C(=O)O)c4cc(O)cc(O)c4-c4cc3ccc4O)[C@H](O)c3ccc(c(Cl)c3)Oc3cc2cc(c3O[C@@H]2O[C@H](CO)[C@@H](O)[C@H](O)[C@@H]2O[C@H]2C[C@](C)(N)[C@H](O)[C@H](C)O2)Oc2ccc(cc2Cl)[C@H]1O  -4.32%

Tested on: not listed separately
Assay: qHTS for Activators of Parkin Expression: LOPAC Validation Assay (FLuc Reporter) (AID 720573)
Conditions: Cell line, PRKN promoter firefly luciferase reporter, vehicle wells = 0, positive control = 100%; series mostly up to 46.1 µM; activation: at the top concentration
Outline: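 FLuc luminescence read-out from a neuronal line expressing a Parkin-promoter-driven coincidence reporter. Cells treated 24 h at 37 C, 5% CO2 with compounds at 7 concentrations; signal increase normalized to DMSO and positive control.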

In order of rising “activation” value:
1. O=c1[nH]c(=O)n([C@H]2C[C@@H](O)[C@@H](CO)O2)cc1C=CBr  -7.21%
2. CN[C@H](CC(C)C)C(=O)N[C@H]1C(=O)N[C@@H](CC(N)=O)C(=O)N[C@@H]2C(=O)N[C@H]3C(=O)N[C@H](C(=O)N[C@H](C(=O)O)c4cc(O)cc(O)c4-c4cc3ccc4O)[C@H](O)c3ccc(c(Cl)c3)Oc3cc2cc(c3O[C@@H]2O[C@H](CO)[C@@H](O)[C@H](O)[C@@H]2O[C@H]2C[C@](C)(N)[C@H](O)[C@H](C)O2)Oc2ccc(cc2Cl)[C@H]1O  -4.44%
3. COc1ccc2cc([S+]([O-])Cc3ncc(C)c(OC)c3C)nc2c1  -3.78%

Tested on: not listed separately
Assay: qHTS assay for small molecule agonists of the antioxidant response element (ARE) signaling pathway measured by Nrf2-dependant transcriptional activity (AID 720636; active = well fitted curve in the direction sought with a large enough effect in the repeat runs; an effect the other way counts as inactive or inconclusive; note: % of control where 0% means no effect)
Conditions: ARE-luc HepG2, Nrf2 luciferase reporter, 16 h; series mostly up to 92.4 µM; activation: at the top concentration
Outline: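 Quantitative HTS format in HepG2 cells stably expressing an ARE-luciferase reporter; 16 hr compound treatment at 37 C, luciferase signal detected with ONE-Glo.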

In order of falling “activation” value:
1. Cc1cc(O)c2c(c1)C(=O)c1cccc(O)c1C2=O  1.2%
2. OC[C@@H](O)[C@@H](O)[C@H](O)[C@@H](O)CO  0.25%
3. C[C@]12CC[C@@H]3c4ccc(O)cc4CC[C@H]3[C@H]1CC[C@H]2O  0.147%
4. CC(C=CC1=C(C)CCCC1(C)C)=CC=CC(C)=CC(=O)Nc1ccc(O)cc1  -4.32%

Tested on: not listed separately
Assay: qHTS assay for small molecule agonists of the antioxidant response element (ARE) signaling pathway measured by Nrf2-dependant transcriptional activity - cell viability counter screen (AID 720653; active = well fitted curve in the direction sought with a large enough effect in the repeat runs; an effect the other way counts as inactive or inconclusive; note: % is set by controls: 0 for no effect and ±100 for the full control effect)
Conditions: ARE-bla HepG2 viability, CellTiter-Glo ATP luminescence, 16 h; stronger effect = lower value
Excerpt: National Center for Advancing Translational Sciences [NCATS] NIH Chemical Genomics Center [NCGC] U.S. Environmental Protection Agency [EPA] National Institutes of Environmental Health Sciences [NIEHS] National Toxicology Program [NTP] Assay Overview: Oxidative stress has been implicated in the pathogenesis of a variety of diseases ranging from cancer to neurodegeneration. The antioxidant response element (ARE) signaling pathway plays an important role in the amelioration of oxidative stress. The CellSensor ARE-bla HepG2 cell line (Invitrogen) can be used for analyzing the Nrf2/antioxidant response signaling pathway. Nrf2 (NF-E2-related factor 2) and Nrf1 are transcription factors that bind to AREs and activate these genes. The CellSensor ARE-bla HepG2 cell line contains a beta-lactamase reporter gene under control of the Antioxidant Response Element (ARE) stably integrated into HepG2 cells. The activation of the report gene under culture conditions can be detected by fluorescence intensity. The cytotoxicity of the compounds against the ARE-bla HepG2 cell line was quantified by measuring the intracellular ATP content.
Assay Protocol Summary: ARE-bla HepG2 cells were dispensed at 2,000 cells/5 ul/well in 1536-well black wall/clear bottom plates using a Multidrop Combi (ThermoFisher Scientific, Waltham, MA) dispenser. After the assay plates were incubated at 37C/5% CO2 for 5 hrs, 23 nL of compounds dissolved in DMSO, positive controls or DMSO only was transferred to the assay plate by a pintool work station (Kalypsys, San Diego, CA). The plates were incubated at 37C/5% CO2 for 16 hrs. After 1 uL of LiveBLAzer B/G FRET substrate was added using a Flying Reagent Dispenser (FRD) (Aurora Discovery, San Diego, CA), the assay plates were incubated at room temperature for 2 hrs. The fluorescence intensity was measured by an Envision (PerkinElmer, Shelton, CT) plate reader. Cell viability using CellTiter Glo viability assay (Promega, Madison, WI) was also measured by adding 4 ul/well of CellTiter-Glo reagent into the same assay plate using a FRD. After 30 min incubation at room temperature, the luminescence intensity in the plates was measured using a ViewLux (PerkinElmer) plate reader.

In order of rising max response:
1. Cc1cc(O)c2c(c1)C(=O)c1cccc(O)c1C2=O  -8.79%
2. C[C@]12CC[C@@H]3c4ccc(O)cc4CC[C@H]3[C@H]1CC[C@H]2O  -1.4%
3. O=C1c2cccc(O)c2C(=O)c2c(O)cc(CO)cc21  1.52%
4. OC[C@@H](O)[C@@H](O)[C@H](O)[C@@H](O)CO  2.04%
